The source of these data is PubChem BioAssay (NCATS).

Each structure is given as a SMILES string. Results filed as inconclusive are left out. Values without a mark were called inactive. Active and inactive are the calls of the source. The call rests on the fitted dose curve; in most records, active means well fitted activation curve with a large enough effect; inconclusive means small, poorly fitted or top-dose-only effect; inactive means no such curve, though single readings can be large or run the other way.
Potency means the concentration at half of the fitted maximal effect.

A short description of this test: Validation screen for small molecules that induce genotoxicity in human embryonic kidney (HEK293T) cells expressing luciferase-tagged ELG1 (AID 493106). On activity change, positive = ELG1 induction: 0% is about no effect. To be noted: luminescence; series mostly up to 46.1 µM; activity change, positive = ELG1 induction: at the top concentration. From the text: NIH Molecular Libraries Probe Production Network [MLPCN]
NIH Chemical Genomics Center [NCGC]
Assay Provider: Kyungjae Myung, NHGRI, NIH
Keywords: MLPCN, qHTS, NCGC, genotoxicity, cancer
Cancer cells divide rapidly compared to normal cells in the body. During cell division, cancer cells need to duplicate their genome by DNA replication. The failure of genome duplication leads to cancer cells' death. Therefore, inhibitors of DNA replication could specifically kill cancer cells. Based on this concept, many chemotherapeutic agents were developed and have been used to treat cancer patients. However, there are a limited number of agents available in the clinical setting, and some of those that do exist have low efficacy and severe side effects. Therefore, if we can find the compounds that effectively block DNA replication either by directly damaging DNA or by inhibiting other cellular mechanisms, the options for cancer treatment will be broadened. With this in mind, we developed a quantitative high-throughput ELG1-luciferase reporter gene assay. Since the level of human ELG1 protein is enhanced in response to genetic stresses, increases in luciferase activity can be used to identify compounds that cause genetic stress.
For genotoxicity screening, 2,000 cells in 5 uL/well were dispensed into white, solid-bottom 1536-well plates using a solenoid-based dispenser. Following transfer of 23 nL compound or DMSO vehicle by a pin tool, the plates were incubated 16 hr at 37 °C and 5% CO2. 5 ul ONE-Glo (Promega) was then added to each plate and following a 30 min incubation at room temperature, luciferase activity was quantified on a ViewLux CCD-based plate reader.
Turning to `CCN1/C(=C/C(C)=O)Sc2ccc(OC)cc21`, the “activity change, positive = ELG1 induction” value (from here on “activity change”) is -7.43%. Same read-out and setting: with `N[C@@H](CC(=O)O)C(=O)O` the figure was -2.92%; with `CCCCCCCCCCCCCCCCCC(=O)OC(CC(=O)O)C[N+](C)(C)C` (stereo not given), -3.52%; with `Ic1ccc(N2CCN(Cc3c[nH]c4ncccc34)CC2)cc1`, -4.21%. The same measure, in the same setting: the result for `N#C/C(=C\c1ccc(O)c(O)c1)C(=O)c1ccc(O)c(O)c1` reads -8.79%; that for `C=C[C@H]1CN2CC[C@@H]1C[C@@H]2[C@@H](O)c1ccnc2ccc(OC)cc12`, -2.77%. The same measure, in the same setting: with `O=S(=O)(c1cccc2c(I)cccc12)N1CCCNCC1` the figure was -9.48%; with `CCOC(=O)N1CCN(/[N+]([O-])=N/Oc2ccc([N+](=O)[O-])cc2[N+](=O)[O-])CC1`, -3.64%.

With `Nc1ncnc2c1ncn2[C@@H]1O[C@H](COP(=O)(O)OP(=O)(O)OP(=O)(O)OP(=O)(O)OC[C@@H]2O[C@H](n3cnc4c(N)ncnc43)[C@@H](O)[C@H]2O)[C@@H](O)[C@H]1O`, the “activity change” value was -4.03%. On the same count and under the same terms, with `N#C/C(=C\c1ccc(O)c(O)c1)C(=O)NCCCc1ccccc1` the figure was 4.03%. Consider `O=C1/C(=C/c2ccsc2)CC/C1=C\c1cccs1`, for which the Potency was 23.1 µM (active).

Turning to `COc1cccc(OC)c1OCCNCC1COc2ccccc2O1` (stereo not given), the “activity change” value is -14.1%. With `O=C(O)[C@@H]1C[C@H](C(=O)O)N1`, the “activity change” value is -7.07%. For the compound `O=c1[nH]c2cc(C(F)(F)F)ccc2n1-c1cc(C(F)(F)F)ccc1O`, the “activity change” value was -10.4%.

As to `CCCCCC(O)c1cccc(OCc2ccc3ccccc3n2)c1` (stereo not given), the “activity change” value is 0.602%. Regarding `NCCCCC(=O)O`, the “activity change” value is -3.07%. Take `NCC1OC(O[C@H]2[C@H](O)[C@@H](OC3C(O)C(N)CC(N)C3OC3OC(CO)C(O)C(O)C3N)O[C@@H]2CO)C(N)C(O)C1O` (stereo not given in full): the “activity change” value is -5.78%. As to `c1ccc(-c2ccccn2)nc1`, the “activity change” value was -1.93%. Take `Cn1cc(C2=C(c3ccc(Cl)cc3Cl)C(=O)NC2=O)c2ccccc21`: the “activity change” value was -18.1%. For `Cc1ccc(O)c(N=Nc2ccccc2)n1`, the Potency was 2.59 µM (active).

Turning to `CC(C)CC(NP(=O)(O)O[C@@H]1O[C@@H](C)[C@H](O)[C@@H](O)[C@H]1O)C(=O)NC(Cc1c[nH]c2ccccc12)C(=O)O` (stereo not given in full), the “activity change” value is -4.09%. The same measure, in the same setting: the result for `CN(C)CCC(c1ccc(Cl)cc1)c1ccccn1` (stereo not given) reads -4.03%; that for `OCC1O[C@H](O)C(Cl)C(O)C1O` (stereo not given in full), -5.9%; that for `Cn1c(=O)c2[nH]c(-c3ccccc3)nc2n(C)c1=O`, -4.21%.

Regarding `O=C(O)c1cc(=O)c2c(Cl)cc(Cl)cc2[nH]1`, the “activity change” value is -5.75%. The same measure, in the same setting: with `Clc1ccc(N2CCN(Cc3cc4ccccn4n3)CC2)cc1` the figure was -12.4%; with `O=C(Nc1cccc(C(=O)Nc2ccc(S(=O)(=O)O)c3cc(S(=O)(=O)O)cc(S(=O)(=O)O)c23)c1)Nc1cccc(C(=O)Nc2ccc(S(=O)(=O)O)c3cc(S(=O)(=O)O)cc(S(=O)(=O)O)c23)c1`, -7.7%. Still for that read-out and setting: the result for `NC(=S)c1ccc[n+]([C@@H]2O[C@@H](COP(=O)([O-])OP(=O)(O)OC[C@H]3O[C@@H](n4cnc5c(N)ncnc54)[C@H](OP(=O)(O)O)[C@@H]3O)C(O)C2O)c1` (stereo not given in full) reads -0.662%.

As for `O=C(Nc1ccccc1)c1cc([N+](=O)[O-])ccc1Cl`, the “activity change” value is -12.4%. The same measure, in the same setting: with `NC(=O)C1=CN(C2OC(COP(=O)(O)OP(=O)(O)OC[C@H]3O[C@@H](n4cnc5c(N)ncnc54)[C@H](OP(=O)(O)O)[C@@H]3O)C(O)C2O)C=CC1` (stereo not given in full) the figure was 12.2%. For the compound `CN(C)c1nc2c(Br)c(Br)c(Br)c(Br)c2[nH]1`, the “activity change” value is -24.7%. On the same count and under the same terms, the result for `C#C[C@]1(O)CC[C@H]2[C@@H]3CCC4=Cc5oncc5CC4(C)[C@H]3CCC21C` (stereo not given in full) reads -19%; that for `CC[C@@H](C)[C@H]1O[C@]2(CC[C@H]1C)C[C@@H]1C[C@@H](CC=C(C)[C@@H](O[C@H]3C[C@H](OC)[C@@H](O[C@H]4C[C@H](OC)[C@@H](O)[C@H](C)O4)[C@H](C)O3)[C@@H](C)C=CC=C3CO[C@@H]4[C@H](O)C(C)=C[C@@H](C(=O)O1)[C@]34O)O2`, -12.5%; that for `CC(C)NC[C@H](O)COc1cccc2[nH]ccc12`, -4.72%. On the same count and under the same terms, with `CSc1ccccc1N1CCN(CCCCCC(=O)NC2CCCc3ccccc32)CC1` (stereo not given) the figure was -17.5%; with `Nc1nc(SCc2ccc([N+](=O)[O-])cc2)c2ncn([C@@H]3O[C@H](CO)[C@@H](O)[C@H]3O)c2n1`, -5.24%. Turning to `CC(N)C(=O)OC(C)(C)Cc1ccc(Cl)cc1` (stereo not given), the “activity change” value was -7.22%. Still for that read-out and setting: the result for `C[C@@H](CN1CCC(Cc2ccccc2)CC1)[C@@H](O)c1ccc(O)cc1` reads -13.2%; that for `O=C(O)CCCC[C@@H]1CCSS1`, -3.22%; that for `CCCCCCCCCCCCCCCC(=O)OC(CC(=O)O)C[N+](C)(C)C` (stereo not given), -0.0602%.
